Assay outcomes (PubChem)
Sampled rows, rich in hits. Any-hit rate of the full collection: about 9%.
HTT aggregate = mutant huntingtin aggregation inhibition; 220,000 tested, 1.1% active; Potency, µM (highest dose often 46.1 µM), for inactives: at the top dose activity change, negative = inhibition, most hits filed as inhibitors; PC12 HttQ103-GFP aggregates, Acumen cytometry, 40 h; AID 1688; also: % is scaled to controls: 0 for no effect and ±100 for the full control effect; nearly all actives have a fitted effect of over 60% in size
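Quantitative HTS on tebufenozide-induced (100 nM) PC12 cells stably expressing polyQ103 Huntingtin exon 1–GFP. Reduction of bright GFP aggregates, detected by laser scanning cytometry after lysis, identified actives across the titration.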
ALDH1A1 inh = inhibitors of human aldehyde dehydrogenase 1A1; P00352; Purified ALDH1A1, NADH fluorescence, propionaldehyde substrate; Potency, µM (titrated, usually from 75.3 µM), for inactives: at the top dose activity, negative = inhibition, usual class: inhibitors; 220,000 tested, 7.3% active; AID 1030; active = well fitted inhibition curve with a large enough effect, not every such curve was filed as active; inconclusive = small, poorly fitted or top-dose-only effect, or another doubt; inactive = no such curve, though single readings can be large or run the other way;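 also: plate controls were no enzyme wells and a reference inhibitor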
Target sequence (P00352 whole entry, looked up): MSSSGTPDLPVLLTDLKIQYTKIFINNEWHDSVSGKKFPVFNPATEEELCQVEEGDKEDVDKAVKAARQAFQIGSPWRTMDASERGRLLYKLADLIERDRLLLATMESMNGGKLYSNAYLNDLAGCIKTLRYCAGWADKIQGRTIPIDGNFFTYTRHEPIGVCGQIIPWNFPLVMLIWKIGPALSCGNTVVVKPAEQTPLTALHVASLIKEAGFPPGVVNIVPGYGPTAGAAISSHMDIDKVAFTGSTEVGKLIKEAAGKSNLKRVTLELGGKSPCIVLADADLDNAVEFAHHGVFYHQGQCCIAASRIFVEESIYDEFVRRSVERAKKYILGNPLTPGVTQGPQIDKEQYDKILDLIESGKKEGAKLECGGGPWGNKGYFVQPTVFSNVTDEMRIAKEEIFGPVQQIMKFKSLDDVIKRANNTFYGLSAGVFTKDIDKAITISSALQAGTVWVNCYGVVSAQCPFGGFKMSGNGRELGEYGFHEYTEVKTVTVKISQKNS
HTT ATP protect = cytoprotection in Huntington HTT-Q103 PC12 cell model. AID 1471. Potency, µM (series often up to 56.4 µM), for the others: cytoprotection (ATP increase), usual class: activators. 230,000 tested, 0.14% active. PC12 HTT-Q103 induced, cytoprotection, ATP luminescence, 40 h; also: % of control where 0% means no effect; nearly all actives have a fitted effect of over 45% in size
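Compounds added alongside 100 nM tebufenozide, which induces toxic Q103 huntingtin exon 1-GFP in stable PC12 cells; surviving cells quantified by luminescent ATP measurement. Medium: phenol red-free DMEM, 5% equine and 5% calf serum.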
HPGD block = inhibitors of human 15-hydroxyprostaglandin dehydrogenase (HPGD). P15428. purified HPGD, NADH fluorescence kinetic, PGE2 substrate. Potency, µM, for the others: top-dose activity change, negative = inhibition, most hits filed as inhibitors. 150,000 tested, 4.3% active. AID 894; active = well fitted inhibition curve with a large enough effect, not every such curve was filed as active; inconclusive = small, poorly fitted or top-dose-only effect, or another doubt; inactive = no such curve, though single readings can be large or run the other way; also: % is scaled to controls: 0 for no effect and ±100 for the full control effect
Target sequence (P15428 whole entry, looked up): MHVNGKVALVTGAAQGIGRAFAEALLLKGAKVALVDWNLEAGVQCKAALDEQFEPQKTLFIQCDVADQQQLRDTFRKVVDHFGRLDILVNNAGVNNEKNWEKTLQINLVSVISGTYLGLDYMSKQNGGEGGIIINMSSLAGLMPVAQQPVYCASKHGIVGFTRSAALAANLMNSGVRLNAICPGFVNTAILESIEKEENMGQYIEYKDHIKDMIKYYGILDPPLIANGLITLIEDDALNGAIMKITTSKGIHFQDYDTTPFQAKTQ
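NADH formation kinetics: reaction with 30 uM PGE2 and 1 mM NAD+ (final), 20 nM enzyme, Tris-HCl pH 8 with Tween 20, after 15 min compound preincubation at room temperature. Fluorescence change, last versus first of five reads.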
KinaseGlo FLuc = counter-screen: inhibitors of Kinase-Glo firefly luciferase; Q27757; Kinase-Glo luciferase, ATP luminescence, 8 min; 200,000 tested, 0.28% active; Potency, µM (titrated, usually from 38.3 µM), for inactives: at the highest dose activity change, negative = inhibition, most hits filed as inhibitors; also: % is scaled to controls: 0 for no effect and ±100 for the full control effect; nearly all actives have a fitted effect of over 60% in size
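Recombinant Kinase-Glo luciferase, 10 uM ATP (linear range), luciferin; imidazole pH 7.2 / KCl / MgCl2 / Tween / BSA buffer; 8 min RT; luminescence.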
LMNA splice mod = changes lamin A minigene splicing in HeLa cells; Potency, µM (series often up to 46.1 µM), without a hit: at the top dose ratio change, negative = inhibition, actives largely listed as inhibitors; 200,000 tested, 0.01% active; HeLa LMNA splicing GFP/RFP minigene ratio, 48 h; active = well fitted inhibition curve with a large enough effect in the signal ratio, with a control signal flat, not every such curve was filed as active; inconclusive = small, poorly fitted or top-dose-only effect, or effect the other way, or a change in a side signal; the % refers to the signal ratio; also: % is scaled to controls: 0 for no effect and ±100 for the full control effect
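S3 HeLa stable clones carrying a lamin A-EGFP splicing minigene plus DsRed2 were seeded at 600 cells/well in Opti-MEM with 2% FBS, pin-dosed and incubated 48 h at 37°C. Acumen cytometry (488 nm) gave the GFP/RFP total-intensity ratio.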
The depositor's hits bear a star; ? = inconclusive; . = no result given; ! = repeats disagree; [ ] = another dose, or the depositor's remark. Unless noted, calls follow the shape of the dose curve; as a rule, active = well fitted curve in the direction sought with a large enough effect; inconclusive = small, poorly fitted or top-dose-only effect, or another doubt; inactive = no such curve, though single readings can be large; an effect the other way counts as inactive or inconclusive. Potency is read from the fitted curve at half-maximal effect.

SMILES	HTT aggregate	ALDH1A1 inh	HTT ATP protect	HPGD block	KinaseGlo FLuc	LMNA splice mod
NC(=O)c1ccsc1NC(=O)CSc1nc2ccccc2c(=O)n1CCCO	7%	-11%	-14%[10 µM]	-1%	1%	0%
COc1ccc(N(C(=O)c2cccc([N+](=O)[O-])c2)S(=O)(=O)c2ccc3c(c2)n(C)c(=O)n3C)cc1	-14%	?	-2%	-27%	-3%	?
COCc1[nH]nc2c1C(c1ccc(OC)c(OC)c1)C(C#N)=C(N)O2 (stereo not given)	0%	1%	17%	-11%	0%	5%
CCn1c(SCC(=O)Nc2ccc3c(c2)OCCO3)nnc1-c1ccco1	-18%	?	2%	-3%	3%	-4%
COc1ccccc1NC(=O)/C=C/c1ccc(OC)c(S(=O)(=O)N2CCOCC2)c1	29%	?	-23%[10 µM]	.	3%	.
CCOC(=O)C1=C(C)N=C2SC(C)C(=O)N2C1c1cccc(F)c1 (stereo not given)	5%	-13%	25µM*	-4%	-7%	7%
Cc1cc([N+](=O)[O-])ccc1NC(=S)NC(=O)Cc1ccccc1	21%	?	-6%	18µM*	-6%	23%
CN(C)S(=O)(=O)c1cccc2c1C(=O)c1ccccc1C2=O	9%	?	.	-10%	-7%	-5%
CCc1ccc2nc3n[nH]c(N)c3cc2c1	23%	?	4%	28µM*	-23%	?
CNC(=S)N/N=C/c1ccc2c(c1)OCCO2	10%	?	16%[10 µM]	-25%	-4%	-17%
Cc1ccc(NC(=O)c2ccccc2NS(=O)(=O)c2ccc(Cl)s2)cc1	3.2µM*	-13%	-39%[10 µM]	-6%	0%	?
COc1ccc(/C=N/Nc2snc(SC)c2C#N)cc1OC	-7%	?	-24%	?	-4%	15%
O=C(O)/C=C\C(=O)Nc1ccc(F)c(F)c1F	-4%[9.22 µM]	22µM*	-6%[10 µM]	.	.	.
O=C(Cc1ccccc1)NCC(=O)OCC(=O)c1ccc([N+](=O)[O-])cc1	-10%	1.4µM*	-6%[0.074 µM]	-2%	2%	-1%
N/C(=N\OC(=O)c1cccs1)c1ccccc1	-4%	3%	10%[10 µM]	32µM*	10µM*	-13%
CCCCC1OC23CCCCC2C(C#N)(C#N)C1(C#N)C(=N)O3 (stereo not given)	-10%	1.8µM*	7%[10 µM]	?	-8%	-10%
Cc1ccc(N(C)C(=O)N2CCN(S(=O)(=O)c3ccc4ccccc4c3)CC2)cc1	11µM*	?	11%[10 µM]	-4%	-3%	7%
COc1ccc(OC)c(NC(=O)c2cc(-c3cc(Cl)ccc3O)n[nH]2)c1	-3%	-8%	0%	?	-1%	?
COc1ccc(-n2c(C)nc3cc(C(=O)N4CCOCC4)ccc32)cc1	8%	?	-14%	2.2µM*	-3%	10%
O=c1c2ccccc2[nH]c(=S)n1CCCN1CCOCC1	1%	-2%	18%	-13%	-4%	4%
CCOC(=O)C1=C(C)NC(=S)NC1c1cccc(O)c1 (stereo not given)	.	1.1µM*	3%	?	-8%	.
O=C(CSc1ncccn1)N1CCN(Cc2ccccc2)CC1	-10%	28µM*	13%[1.9 µM]	-4%	-2%	1%
CCOc1ccc(OCc2cccc(C(=O)N/N=C/c3cccnc3)c2)cc1	12%	-7%	32%[0.074 µM]	-15%	-5%	2%
CCN1C(=O)C(CC(=O)Nc2ccc(Br)cc2)N(CCCc2ccccc2)C1=S (stereo not given)	?	13µM*	-83%	-5%	0%	?
CCn1c(SCC(=O)N/N=C(\C)c2ccco2)nnc1-c1ccccc1	.	11µM*	.	.	0%	?
SMILES	HTT aggregate	ALDH1A1 inh	HTT ATP protect	HPGD block	KinaseGlo FLuc	LMNA splice mod
CC(C)Oc1ccc(C(CC(=O)N(C)CCC#N)c2ccc(F)cc2)cc1 (stereo not given)	0%	?	-1%[10 µM]	-14%	-3%	-5%
Cc1cccc(CN2C(=O)CCSc3ccc(Cl)cc32)c1	-20%	14µM*	5%	-10%	-2%	-4%
Cc1c(C(=O)NC(C(C)C)C(C)C)cccc1[N+](=O)[O-]	-10%	10%	-6%[10 µM]	-4%	-5%	11%
O=C(O)C1CCCN1C(=O)Nc1ccccc1 (stereo not given)	1.1µM*	-9%	1%[0.074 µM]	-18%	1%	0%
Cc1ccc(SCCC(=O)N2CCC(C)CC2)cc1	-4%	?	4%[1.9 µM]	7.9µM*	-3%	?
O=C(Cn1ncc2c1-c1ccccc1OC2)N1CCc2ccccc21	-11%	0%	-3%	-3%	1%	?
c1ccc2c(c1)CCN(CCCNc1nc3ccccc3n3cnnc13)C2	14%	-5%	-4%	-12%	2%	4%
CCCN1C(=O)/C(=C/c2ccc3c(c2)OCO3)NC1=S	-6%	2.2µM*	-7%	.	0%	.
CCOC(=O)c1c(NC(=O)c2cccs2)sc2c1CC(C)(C)OC2	-9%	?	-36%[0.074 µM]	?	-5%	?
Cn1c(=O)c2c(nc(Sc3ncccn3)n2Cc2ccc(Cl)cc2)n(C)c1=O	-21%	10%	-15%	-9%	0%	0%
CCN(CC)S(=O)(=O)c1ccc2oc(C(=O)N3CCCCCC3)c(C)c2c1	?	13µM*	-14%	7.1µM*	3%	?
COc1cccc(-c2nnc(-c3ccco3)o2)c1	-2%	?	.	?	-6%	-4%
COc1ccc(C(=O)NC(C)c2cc(OC)c(OC)cc2Br)cc1 (stereo not given)	-7%	-4%	-3%	-5%	-2%	19%
CCCCCSc1nc2c(c(=O)[nH]c(=O)n2C)n1C(C)C	1%	?	16%[10 µM]	-24%	-1%	-3%
O=C(NCc1ccco1)c1ccc(Cn2c(SCc3ccccc3)nc3cccnc32)cc1	.	.	.	.	.	13%[46 µM]
O=C(c1ccccc1)c1cc2ccc(O)cc2oc1=O	13%	?	-14%	?	11µM*	2%
COC(=O)c1cc(OC)c(OC)cc1-n1cnc2cc(OC)c(OC)cc2c1=O	15%	9%	-8%	-13%	-1%	-5%
COc1ccc2c(C)cc(SCC(=O)Nc3cc(C(N)=O)cc(C(N)=O)c3)nc2c1	3%[9.22 µM]	?	-6%[10 µM]	.	.	-7%[46 µM]
CC[n+]1c(/C=C2\C=C(C)CC(C)(C)C2)sc2ccccc21	?	?	-18%	-24%	6%	?
C/C(N)=C(/C#N)C(=O)CSc1nnc(Nc2c(C)cccc2C)s1	-7%	?	-2%	-17%	10%	?
O=[N+]([O-])c1cccc(CNCc2ccccc2)c1	-13%[9.22 µM]	-5%	-18%[10 µM]	.	-1%	.
N#Cc1ccc(CN2CC[C@@]3(CCCN(C(=O)c4ccco4)C3)C2)cc1	.	14µM*	19%	-3%	-1%	.
CNC(=S)Nc1ccc(C23CC4CC(CC(C4)C2)C3)cc1	-26%	-3%	11%[10 µM]	.	.	?
Cc1ccc(NC(=S)NCC(C)CSc2ccc(Cl)cc2)cc1 (stereo not given)	25µM*	?	-167%	.	1%	?
O=S(=O)(NCc1ccncc1)c1ccc(Br)s1	2.5µM*	5%	-27%[0.074 µM]	-12%	2%	?
Cc1cc(C(c2nnnn2Cc2ccccc2)N2CCOCC2)c(C)n1-c1ccc2c(c1)OCO2 (stereo not given)	1%	13µM*	13%	-12%	11%	5%
